From PubChem BioAssay AID1034 (Columbia University Molecular Screening Center, 2008)
The other results are listed elsewhere or left out. Unmarked numbers belong to inactive results.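 The calls were made as follows: active = activation above 30% in triplicate retests at 2 µM, then confirmed by visual review of the well images; inactive = the rest.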

test: enhancers of VCAM1 induction in HUVEC – imaging, triplicate retest, confirmation (AID 1034); conditions: HUVEC TNFa-stimulated VCAM-1 immunofluorescence imaging; at 2 µM; hits give high values;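 also: scaled per plate between unstimulated and TNFa-stimulated DMSO control wells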

Row | Structure (SMILES) | activation [%]
1 | COc1ccc(/C=N/Nc2nc3ccccc3o2)cc1OC | -3.9
2 | O=C(Nc1ccncc1)c1c(F)cccc1F | -14.6
3 | COc1ccc(OC)c(N=Cc2c(O)[nH]c3ccccc23)c1 | -13.9
4 | CC1=NN(C(C)C)C(=O)C1 | -8.4
5 | CCOc1cc(-c2cc(-c3ccc(OC)cc3)nc(N)c2C#N)ccc1O | -5.2
6 | CC(=O)c1cnn(-c2cc(Oc3ccc(F)cc3)ncn2)c1C | -14.8
7 | CCOc1ccc(N=C2NC(=O)S/C2=C\c2ccc(O)cc2)cc1 | -20.4
8 | Cc1cccc2cc(CN(Cc3ccc4c(c3)OCO4)Cc3nnnn3C3CCCC3)c(=O)[nH]c12 | 4.1
9 | CCN(CC(=O)Nc1ccc2c(c1)OCCO2)Cc1cc(=O)oc2cc(C)c(C)cc12 | -6.7
10 | CCCOc1cc(C)c(S(=O)(=O)n2nnc3ccccc32)cc1C | -4.7
11 | COCCNS(=O)(=O)c1cc(Br)ccc1OC | -14.1
12 | CC1(C)CC(=O)C=C(N2CCCC2)C1 | -17.7
13 | CCCCN(C)C(=O)C1CCN(Cc2ccccn2)CC1 | -13
